From PubChem BioAssay (NCI)
This is part of a sample that, as a whole, favours compounds with a hit. Of some 83,000 tested, about 20% had one in any assay.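 Cell lines were cultured in 96-well plates, exposed to a single compound concentration, and assessed for percent growth 48 hours later.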 Activity calls are given as the source filed them. Rule for the calls: active = growth percent below 10; inactive = the rest.

Columns and labels:
Test in all cases: NCI-60 one-dose screen, 48 h (100 = growth as untreated, 0 = no growth, -100 = all killed)
Settings in all cases: 10 µM unless noted
NCI-H23 lung = tested on: NCI-H23 lung
NCI-H226 lung = tested on: NCI-H226 lung
NCI-H322M lung = tested on: NCI-H322M lung
HOP-62 NSCLC = tested on: HOP-62 NSCLC
NCI-H460 lung = tested on: NCI-H460 lung
NCI-H522 lung = tested on: NCI-H522 lung
A549/ATCC NSCLC = tested on: A549/ATCC NSCLC
786-0 renal = tested on: 786-0 renal
COLO 205 colon = tested on: COLO 205 colon
DU-145 prostate = tested on: DU-145 prostate
K-562 leukemia = tested on: K-562 leukemia
MALME-3M melanoma = tested on: MALME-3M melanoma
MDA-MB-231 breast = tested on: MDA-MB-231 breast
RXF 393 renal = tested on: RXF 393 renal
SF-268 CNS = tested on: SF-268 CNS
SF-295 CNS = tested on: SF-295 CNS
SF-539 CNS = tested on: SF-539 CNS
UACC-257 melanoma = tested on: UACC-257 melanoma
M14 melanoma = tested on: M14 melanoma

Measured: growth

Cc1ccccc1C1CC(=O)c2ccccc2C1C (stereo not drawn)
inactive: NCI-H23 lung 100% | NCI-H226 lung 103% | NCI-H322M lung 114% | HOP-62 NSCLC 104% | NCI-H460 lung 108% | NCI-H522 lung 97.1% | A549/ATCC NSCLC 89.9% | 786-0 renal 102% | COLO 205 colon 104% | DU-145 prostate 109% | K-562 leukemia 97.3% | MALME-3M melanoma 125% | MDA-MB-231 breast 105% | RXF 393 renal 109% | SF-268 CNS 101% | SF-295 CNS 96.3% | SF-539 CNS 93% | UACC-257 melanoma 103% | M14 melanoma 90.6%

CC(C)CC(=O)C(CCc1ccccn1)C(C)C (stereo not drawn)
inactive: NCI-H23 lung 98.4% | NCI-H226 lung 97.9% | NCI-H322M lung 116% | HOP-62 NSCLC 112% | NCI-H460 lung 107% | NCI-H522 lung 95.3% | A549/ATCC NSCLC 93.9% | 786-0 renal 105% | COLO 205 colon 130% | DU-145 prostate 111% | K-562 leukemia 107% | MALME-3M melanoma 109% | MDA-MB-231 breast 108% | RXF 393 renal 124% | SF-268 CNS 103% | SF-295 CNS 95.2% | SF-539 CNS 106% | UACC-257 melanoma 92.4% | M14 melanoma 105%

CCCCCCCCCCCCCCCC1=NCCN1
inactive: NCI-H23 lung 72.5% | NCI-H226 lung 80.6% | NCI-H322M lung 76.6% | HOP-62 NSCLC 55.3% | NCI-H460 lung 32.5% | NCI-H522 lung 74% | 786-0 renal 78.8% | DU-145 prostate 72.6% | MALME-3M melanoma 103% | MDA-MB-231 breast 30.6% | RXF 393 renal 60.6% | SF-268 CNS 71.3% | SF-295 CNS 90.9% | SF-539 CNS 72.5% | UACC-257 melanoma 99.9% | M14 melanoma 72.3%
active: A549/ATCC NSCLC -15.4% | COLO 205 colon -70.8% | K-562 leukemia 3.78%

COc1ccc2c(c1)N(Cc1ccc(Cl)cc1)CCC2N1CCCC1=O (stereo not drawn)
inactive: NCI-H23 lung 52.7% | NCI-H226 lung 46.5% | NCI-H322M lung 39.9% | HOP-62 NSCLC 52.4% | NCI-H460 lung 39.1% | NCI-H522 lung 32% | A549/ATCC NSCLC 44.4% | 786-0 renal 48.6% | COLO 205 colon 67.3% | DU-145 prostate 43.9% | K-562 leukemia 47.4% | MALME-3M melanoma 39.8% | MDA-MB-231 breast 61.8% | RXF 393 renal 39.4% | SF-268 CNS 59.2% | SF-295 CNS 28.3% | SF-539 CNS 48.5% | UACC-257 melanoma 63.6% | M14 melanoma 60.9%

CC1CCN(CCCCCOc2ccc3oc4ccc(Cl)cc4c(=O)c3c2)CC1
active: K-562 leukemia 9.6% | UACC-257 melanoma 5.99% | M14 melanoma -54%
inactive: NCI-H23 lung 73.6% | NCI-H226 lung 94.7% | NCI-H322M lung 79.8% | HOP-62 NSCLC 77.1% | NCI-H460 lung 26.6% | NCI-H522 lung 52.9% | A549/ATCC NSCLC 47.5% | 786-0 renal 45.8% | COLO 205 colon 21.7% | DU-145 prostate 78.9% | MALME-3M melanoma 81.6% | MDA-MB-231 breast 48% | RXF 393 renal 71% | SF-268 CNS 77.5% | SF-295 CNS 78.7% | SF-539 CNS 74.6%

CCSc1cnnc2ccccc12
inactive: NCI-H23 lung 101% | NCI-H226 lung 101% | NCI-H322M lung 118% | HOP-62 NSCLC 104% | NCI-H460 lung 118% | NCI-H522 lung 97.8% | A549/ATCC NSCLC 108% | 786-0 renal 109% | COLO 205 colon 111% | DU-145 prostate 113% | K-562 leukemia 85.7% | MALME-3M melanoma 124% | MDA-MB-231 breast 103% | RXF 393 renal 123% | SF-268 CNS 102% | SF-295 CNS 117% | SF-539 CNS 106% | UACC-257 melanoma 113% | M14 melanoma 105%

COc1cc(Nc2ncccc2/C=C/C(=O)c2cc(OC)c(OC)c(OC)c2)cc(OC)c1OC
inactive: NCI-H23 lung 81.7% | NCI-H226 lung 82.9% | NCI-H322M lung 102% | HOP-62 NSCLC 92.7% | NCI-H460 lung 79.7% | NCI-H522 lung 87.8% | A549/ATCC NSCLC 68.8% | 786-0 renal 91.7% | COLO 205 colon 75.2% | DU-145 prostate 80.6% | K-562 leukemia 45.5% | MALME-3M melanoma 103% | MDA-MB-231 breast 93.3% | RXF 393 renal 86% | SF-268 CNS 83.3% | SF-295 CNS 84.2% | SF-539 CNS 78.9% | UACC-257 melanoma 67% | M14 melanoma 86.7%
